Measurements: ChEMBL document CHEMBL4888484, “Replenishing the malaria drug discovery pipeline: Screening and hit evaluation of the MMV Hit Generation Library 1 (HGL1) against asexual blood stage Plasmodium falciparum ,using a nano luciferase reporter read-out” (2022)
Where “and” joins values, the source holds several entries; their conditions need not be identical. Identical values can stand only once. The whole screen tested about 150,000 compounds, of which about 540 (0.36%) showed an effect of 50% or more. This is one part of a sample in which strong results are shown more often than they occur.

System: Plasmodium falciparum
Test: Primary screen in NF54 nanoGlo assay, in single point, at 2uM, 72h; a lower Z score goes with more inhibition
Format: functional, Erythrocyte
Conditions: timepoint 72 hour

Structure (SMILES)	% Inhibition	Z score	% Inhibition (2 µM)
COc1cccc(-c2nc(C)c(C(=O)Nc3n[nH]c(CC(C)C)n3)s2)c1	–	–	82% and 77%
O=C(c1ccc(-c2cn(-c3ccccc3)cn2)cc1)N1CCOC[C@@H](O)C1	5%	-0.8	–
CN1CCN(C[C@@]2(Cc3ccccc3)CCOC2)CC1	-3%	0.56	–
Cn1c(COc2ccccc2C(N)=O)nnc1-c1ccc(Cl)cc1	3%	-0.35	–
COc1cc(C(=O)NCC2(C)CCCCCC2)on1	-5%	0.52	–
O=C(Nc1c(C(=O)Nc2ccc(F)c(F)c2)oc2ccccc12)c1cc2ccccc2o1	-13%	2.46	–
COc1ccc(-c2nnc(-c3nc(NCc4ccc5c(c4)OCO5)c4ccccc4n3)o2)cc1	-7%	1.27	–
CC[C@@H](CNc1cc(NC2CC2)ncn1)C(=O)O	-7%	1.58	–
CC(=O)c1cccc(NC(=O)N2CCCCCCC2)c1	2%	-0.33	–
O=C(Nc1cccc2ccccc12)C1CCN(c2cc(-c3ccc(F)cc3)ncn2)CC1	-2%	0.24	–
Cc1ccc(-c2nnc(N3CCC4(CCOC4)C3)n2CC2CCCO2)s1 (centres undefined)	-3%	0.32	–
CCn1c(=O)sc2cc(NC(=O)c3ccc(C)cc3)ccc21	5%	-0.91	–
COc1ccc(-c2cncc(CN3CCCC3)c2)cc1OC	-9%	1.71	–
Cc1cc(C(=O)N[C@@H]2COC(C)(C)C2)n(C2CCOCC2)n1	3%	-0.34	–
CN1CCC(Oc2nc3ccc(F)cc3o2)CC1	-11%	1.44	–
CCN(C(C)=O)c1nc2ccccc2n(CC(=O)Nc2cccc(C(C)=O)c2)c1=O	-6%	0.97	–
Cc1cc(CC(=O)N[C@@H](C)c2nc(-c3cccnc3)cs2)no1	-5%	0.5	–
O=C(c1cccc(-n2cnnn2)c1)N1CCn2c1nc1ccccc12	2%	-0.23	–
Cc1[nH]ncc1CCCNCc1cccc(O)c1	39%	-0.35	–
FC(F)(F)c1cnc(N2CCOC3(CCOCC3)CC2)s1	105%	-19.68	–
O=C(O)C1(NCc2cc(-c3ccc(Cl)cc3)no2)CCCC1	11%	-1.27	–
CO[C@@]12CC[C@@H](OCC3CC3)C[C@@H]1N(C(=O)c1csc(C(C)C)n1)CC2	-2%	0.34	–
CC(C)N(CC1CCC1)C(=O)NC1CCC(Oc2cnccn2)CC1 (centres undefined)	29%	-3.26	–
CCc1cc(NC(=O)C2CN(C(=O)C3CCCCC3)C2)n(C)n1	-13%	2.45	–
CC1(C)CN(C(=O)c2c(O)cnc3c(F)cccc23)C1C1CCCO1 (centres undefined)	-4%	0.64	–
Cc1ccc(C(=O)Nc2ncn(Cc3c(F)cccc3Cl)n2)cc1	-15%	1.74	–
O=C(NCc1n[nH]c(=O)[nH]1)c1ccc(Br)c(F)c1	-6%	0.79	–

Structure (SMILES)	% Inhibition	Z score	% Inhibition (2 µM)
CN1CCCN(c2ccc3ccc(F)cc3n2)CC1	-5%	0.48	–
Cn1c(-c2ccc(Cl)c(Cl)c2)c[n+](CC(=O)c2ccc(F)cc2)c1N	37%	-4.75	–
COc1c[nH]c(C(=O)NC2CCN(Cc3ccccc3)CC2)cc1=O	60%	-7.68	–
CN1CCC[C@@H]1CCNC(=O)c1ccc2nc(-c3ccc(F)cc3)cn2c1	8%	-1.12	–
c1cc(-c2nc3ccccc3o2)cc(-c2nc3ccccc3o2)c1	-13%	2.52	–
COC[C@H](NCCc1cc(F)cc2c1OCOC2)C1CC1	63%	-8.98	–
N#Cc1c(CN2CCOCC2)cc(=O)n2c1[nH]c1ccccc12	35%	-0.01	–
O=C(NCCOc1ccccc1)NCCOc1ccccc1	1%	-0.22	–
NC(=O)[C@@H]1CCCCN1C(=O)c1ccnc(-n2cccn2)c1	12%	-1.33	–
Cn1cnc2c1CCN(C[C@H](O)c1ccccc1Cl)C2	0%	0.04	–
O=C(Nc1cnccc1CO)c1csc(C2CCCCC2)c1	0%	0.04	–
Cc1nc(N)nc(C(F)(F)F)c1Br	-1%	0.16	–
CN(CC[C@H]1CCCCO1)Cc1ccc2cc(O)ccc2c1	-1%	0.18	–
N#Cc1nccnc1N[C@H]1CCCN(CC(F)(F)F)C1	-11%	1.83	–
O=C(Nc1ccc(Br)cn1)c1ccc(-c2ccc(Cl)c(Cl)c2)o1	31%	-3.51	–
COc1cccc(N2C(=O)C[C@]3(CC3(c3ccccc3)c3ccccc3)C2=O)c1	35%	-0.08	–
CC(C)(C)CN(CC(=O)O)C(=O)Cc1ccccc1F	-9%	1.82	–
CC(C)C(=O)N(Cc1ccc(-c2ccc(Cl)cc2)o1)[C@H]1CCS(=O)(=O)C1	1%	-0.15	–
Cn1cc(Br)c2nc[nH]c(=O)c21	-14%	1.39	–
CCn1ccc(C(=O)N2CC(N(Cc3cccnc3)S(C)(=O)=O)C2)n1	-4%	0.78	–
O=C(O)C[C@@H]1CN(C(=O)c2ccc3c(c2)OCO3)C[C@@H]1c1c[nH]nn1	-3%	0.47	–
CC(=O)Nc1ncc(Br)cc1C	33%	-0.41	–
CCc1ocnc1C(=O)NC1CCCCCC1C(=O)OC (centres undefined)	-7%	0.61	–
COCCc1nc(C)c([C@H](C)Nc2ccc3c(c2)CCC(=O)N3)s1	-15%	1.74	–
O=C(Nc1ccc(C2(c3ccc(NC(=O)c4ccc(F)cc4)cc3)c3ccccc3C(=O)c3ccccc32)cc1)c1ccc(F)cc1	77%	-2.85	–
COc1ccc(C(CO)CNC2[C@@H]3CCC[C@@H]3C2(C)C)cc1 (some centres undefined)	0%	-0.02	–
Cc1ccccc1Cn1cnc2c1c(=O)n(C1CC1)c(=O)n2-c1ccccc1C	5%	-0.48	–

Structure (SMILES)	% Inhibition	Z score	% Inhibition (2 µM)
Cc1ccc2[nH]c3c(c2c1)CN(C)CCC3	4%	-0.52	–
CCOC(=O)C1CCCN(C2CCN(C(=O)CCC3(Cc4ccc(C)cc4)CCC(=O)N3)CC2)C1 (centres undefined)	-5%	0.68	–
Nc1ccc(C2(c3ccc(N)cc3)c3ccccc3C(=O)c3ccccc32)cc1	18%	-2.61	–
O=C(NC1=NN2C(=NC(c3ccccc3)=C[C@H]2c2ccc(F)cc2)N1)c1ccccc1	-11%	1.69	–
O=C(c1cccc(C#Cc2ccccc2)c1)N1CCN(C(c2ccccc2)c2ccccc2)CC1	-8%	1.42	–
Cc1nnc(-c2ccco2)c2cn(-c3ccc(Cl)cc3)nc12	69%	1	–
CCC1=Nc2ccccc2N=C(NC(=O)C(C)C)[C@H]1c1ccc(F)cc1	64%	-2.85	–
COCCN1CC[C@H](CN(C)S(=O)(=O)Cc2ccc(Cl)cc2)C1	-6%	1.12	–
Cc1nnc(CN2CCC[C@H](c3nc(C(C)C)cs3)C2)s1	-8%	1.01	–
Cc1ccc(C(=O)Nc2cccc(N3CCCCCC3)c2)c(=O)[nH]1	-12%	1.57	–
CCOc1cccc(-c2ccc3nc(-c4cccc(OC)c4)c(CCC(=O)NC4CC4)n3c2)c1	4%	-0.75	–
Cn1nccc1/C=C1\CC2C3CCc4cc(O)ccc4C3CCC2(C)C1O (centres undefined)	54%	-6.08	–
CCOC[C@@H](O)CN(Cc1c(-c2ccccc2)noc1N1CCC(C)CC1)CC1CC1	35%	0.79	–
CCc1ccc(C2=C(C)C(N3CCC(C(=O)NC)CC3)=NS2(=O)=O)cc1	-2%	0.29	–
CC(NCCn1cccn1)C(=O)N1c2ccccc2CC1C (centres undefined)	62%	1.55	–
CNc1nc(N2C[C@H](C)[C@@](O)(C3CC3)C2)nc2c1CCC2	100%	-0.11	–
O=C(Cn1cnc(-c2nc(-c3ccccc3)cs2)c1)Nc1ccc(F)cc1	-8%	0.99	–
Cc1c([C@@H](NCc2ncccc2O)C(C)C)oc2ccccc12	97%	-8.67	–
CCOc1cc(CNc2ccc3c(c2)OCO3)ccc1OC	-1%	0.26	–
CC(CC1OCC(C[N+]2(Cc3ccccc3)CCCCC2)O1)CC(C)(C)C (centres undefined)	60%	-5.21	–
CO[C@H]1CCOC[C@@H]1NC1CCN(c2ncc3ccc(F)cc3n2)CC1	1%	-0.16	–
Oc1ccccc1C1=NN[C@@](O)(C(F)(F)C(F)F)C1	-6%	0.8	–
Nc1ncc(C(=O)N2CCC3(CCCCCC3)C2)s1	97%	-17.77	–
Cc1nn(-c2ccccc2Cl)c(O)c1C(c1ccsc1)c1c(C)nn(-c2ccccc2Cl)c1O	6%	-0.74	–
N#Cc1cccc(S(=O)(=O)N2CCCCCCC2)c1	4%	-0.83	–
O=C(Cn1nccn1)N1CCN(Cc2ccc3c(c2)OCO3)CC1	2%	-0.28	–
